# Data taken from the supplement of paper PMC6522484.
# ± gives the standard deviation of the averaged measurements.
# Columns and labels:
# DLD1 [1] = assay: cell viability (CellTiter-Glo) relative to plate median (fraction of plate median); higher = more viable cells; settings: 5 µM; treatment time 24 h; reporter: 7TFP
# Summary of the method: (§1)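 Colorectal cancer cells stably transduced with lentiviral TCF/Wnt firefly luciferase reporters were seeded in 384-well plates and dosed 24 h later with library compounds at a final 5 µM for 24 h. Firefly luciferase or CellTiterGlo luminescence was then read on a Tecan F500 from parallel plates. Signals were normalised per well to the plate median without log transformation, additively in webcellHTS2, and averaged over two independent replicates.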
# HCT116 = assay: as above; settings: 5 µM; treatment time 24 h; reporter: TCF4/Wnt
# Summary of the method: as §1
# SW480 [2] = assay: as above; settings: 5 µM; treatment time 24 h; reporter: 7TFP
# Summary of the method: as §1
# DLD1 [3] = assay: TCF/Wnt firefly luciferase reporter signal relative to plate median (fraction of plate median); higher = higher Wnt reporter signal; settings: 5 µM; treatment time 24 h; reporter: 7TFP
# Summary of the method: as §1
# SW480 [4] = assay: as above; settings: 5 µM; treatment time 24 h; reporter: 7TFP
# Summary of the method: as §1
Structure (SMILES),cell viability (DLD1 [1]),cell viability (HCT116),cell viability (SW480 [2]),TCF/Wnt firefly luciferase reporter signal (DLD1 [3]),TCF/Wnt firefly luciferase reporter signal (SW480 [4])
Cc1ncc(CO)c(CO)c1O,1.02 ± 0.033,1.09 ± 0.17,1.02 ± 0.014,0.951 ± 0.11,0.9705 ± 0.0092
CN[C@@H]1[C@H](O)[C@H](NC)[C@H]2O[C@@]3(O)C(=O)C[C@@H](C)O[C@H]3O[C@@H]2[C@H]1O,1.04 ± 0.08,1.004 ± 0.0085,0.978 ± 0.025,1.24 ± 0.18,1.09 ± 0.13
CCCCN(CCCC)CCCOC(=O)c1ccc(N)cc1,0.877 ± 0.033,0.92 ± 0.13,0.954 ± 0.053,1.11 ± 0.014,0.993 ± 0.011
Nc1nc2c(ncn2[C@H]2C[C@H](O)[C@@H](CO)O2)c(=O)[nH]1 [Desoxyguanosin],1 ± 0.013,1.01 ± 0.11,1.004 ± 0.0078,0.989 ± 0.016,0.997 ± 0.018
CC[C@H](/C=C/[C@@H](C)[C@H]1CC[C@H]2[C@@H]3CC=C4C[C@@H](O)CC[C@]4(C)[C@H]3CC[C@]12C)C(C)C,1.04 ± 0.096,1.14 ± 0.14,1.03,1.05 ± 0.014,1 ± 0.066
CCOC(=O)NNc1nncc2ccccc12,0.981 ± 0.07,1.01 ± 0.014,0.981 ± 0.056,0.85 ± 0.045,0.784 ± 0.069
CC(=O)NCCc1ccc(O)cc1 [N-(p-Hydroxyphenyl)ethylacetamide],1.02 ± 0.04,1.09 ± 0.057,1.06 ± 0.021,0.99 ± 0.099,1.14 ± 0.021
CC(=O)O[C@]1(C(C)=O)CC[C@H]2[C@@H]3C=C(C)C4=CC(=O)CC[C@]4(C)[C@H]3CC[C@@]21C,0.988 ± 0.088,0.971 ± 0.037,0.984 ± 0.037,1.03 ± 0.086,1 ± 0.04
COc1cc(O)ccc1C(C)=O,0.941 ± 0.059,0.97 ± 0.015,0.92 ± 0.0071,0.889 ± 0.054,0.97 ± 0.026
CCC(C)C(NC)C(=O)O (stereo not given),0.959 ± 0.073,0.923 ± 0.058,0.946 ± 0.05,1.01 ± 0.22,0.947 ± 0.09
C[N+]1(C)C[C@H](O)C[C@H]1C(=O)[O-],1.03 ± 0.014,0.985 ± 0.035,0.967 ± 0.0099,1.06 ± 0.035,0.869 ± 0.025
CCC(C)C(=O)OC1[C@@H]2CC3=C4CC(=O)O[C@@H](c5ccoc5)[C@]4(C)CCC3[C@@](C)(C2=O)[C@@H](CC(=O)OC)C1(C)C (stereo not given in full),1.085 ± 0.0071,1.19 ± 0.092,1.18 ± 0.092,1.15 ± 0.15,0.938 ± 0.088
CCCCN1CCCCC1C(=O)Nc1c(C)cccc1C (stereo not given),1.02 ± 0.055,0.949 ± 0.071,1.06 ± 0.042,0.901 ± 0.081,0.887 ± 0.047
CCCCCCCCCCC[C@@H](C[C@@H]1OC(=O)[C@H]1CCCCCC)OC(=O)[C@H](CC(C)C)NC=O,0.83 ± 0.15,1.03 ± 0.12,0.972 ± 0.018,1.01 ± 0.13,0.933 ± 0.023
CC(C)=CC1C(C(=O)O)C1(C)C (stereo not given),1 ± 0.037,0.98 ± 0.057,0.977 ± 0.047,0.897 ± 0.065,1.02 ± 0.058
C=C1c2cccc(O)c2C(=O)C2=C(O)[C@]3(O)C(=O)C(C(N)=O)=C(O)[C@@H](N(C)C)[C@@H]3[C@@H](O)[C@H]12,0.968 ± 0.0014,0.928 ± 0.13,0.969 ± 0.073,1.06 ± 0.26,1.11 ± 0.064
Cc1ccccc1OCC(O)CO (stereo not given),0.958 ± 0.042,0.983 ± 0.0099,0.999 ± 0.03,1.02 ± 0.15,1.04 ± 0.014
CCCC1O[C@@H]2C[C@H]3[C@@H]4CCC5=CC(=O)C=C[C@]5(C)[C@H]4[C@@H](O)C[C@]3(C)[C@]2(C(=O)CO)O1 (stereo not given in full),1.03 ± 0.014,0.938 ± 0.1,0.912 ± 0.015,1.09 ± 0.071,0.81 ± 0.04
C[C@]12CCC(=O)C=C1CC[C@@H]1[C@@H]2[C@@H](O)C[C@@]2(C)[C@H]1CC[C@]2(O)C(=O)COC(=O)CCC(=O)O,1.07 ± 0.042,1.11,1.03 ± 0.035,1.01 ± 0.02,1 ± 0.099
C=CCCCCCCCCCCCC(O)CC(O)CO (stereo not given),1.1 ± 0.099,1.05 ± 0.11,1.05 ± 0.05,0.964 ± 0.05,1.03 ± 0.042
O=C1NCC2(CCN(CCc3ccccc3)CC2)O1,0.8925 ± 0.0021,1.06 ± 0.078,0.963 ± 0.018,1.05 ± 0.095,1.01 ± 0.062
CC(=O)OC1CCC23CC1(C)CCC2C(C)(C)CC3OC(C)=O (stereo not given),0.999 ± 0.044,1.09 ± 0.021,1.02 ± 0.042,1.03 ± 0.014,0.93 ± 0.04
O=C1CC[C@]23/C=C/C(=O)NCCCCNCCCNC(=O)/C=C/c4ccc(c2c4)O[C@@H]3C1,1.03 ± 0.014,1.06 ± 0.057,1.01 ± 0.024,1.01 ± 0.056,1.04 ± 0.042
"CC(C)CC1NC(=O)C(NC(=O)c2ncccc2O)C(C)OC(=O)C(c2ccccc2)N(C)C(=O)C(C)NC(=O)C(C(C)C(C)C)N(C)C(=O)CN(C)C(=O)C2CCCN2C1=O (single isomer, unassigned; isomere) [Neoviridogrisein II (Isomere)]",0.904 ± 0.024,0.991 ± 0.07,1.02 ± 0.03,0.918 ± 0.1,0.937 ± 0.02
COC(=O)CC[C@@H](C)[C@H]1CC[C@H]2[C@@H]3[C@H](O)C[C@@H]4C[C@H](O)CC[C@]4(C)[C@H]3C[C@H](O)[C@]12C,0.98 ± 0.0099,1.06,1.005 ± 0.0071,1.21 ± 0.014,1.09 ± 0.092
COC(=O)[C@@H]1[C@H]2C[C@H]3c4[nH]c5ccccc5c4CCN3C[C@@H]2CC[C@@H]1O,0.964 ± 0.033,1.08 ± 0.13,1.005 ± 0.0071,0.919 ± 0.16,0.9165 ± 0.0021
CC(C)C[C@@H]1NC(=O)[C@H](C)NC1=O [cyclo(alanylleucyl)],0.998 ± 0.046,1.02 ± 0.11,0.998 ± 0.045,0.994 ± 0.0028,0.987 ± 0.1
COc1ccc(-c2coc3cc(O)ccc3c2=O)c(OC)c1O,1.01 ± 0.021,1.03 ± 0.063,0.966 ± 0.076,0.852 ± 0.047,0.975 ± 0.025
O=C(OCC(O)CO)c1ccccc1Nc1ccnc2cc(Cl)ccc12 (stereo not given),0.984 ± 0.037,1.015 ± 0.0071,1.02 ± 0.021,0.954 ± 0.15,0.922 ± 0.044
Oc1cc(O)c2c(c1)O[C@H](c1ccc(O)c(O)c1)[C@@H](O)C2,1.03 ± 0.014,1.03 ± 0.076,1.04 ± 0.042,1.08 ± 0.014,1.15 ± 0.035
